In PubChem BioAssay AID504834 (National Center for Advancing Translational Sciences (NCATS), 2011):
In all, about 320,000 compounds went through this assay and about 22,000 (6.9%) were called active. About 27% were inconclusive and are not listed. Only a selection was taken, and actives are over-represented in it overall. Values without a mark were called inactive. Calls follow the shape of the dose curve; as a rule, active = well fitted inhibition curve with a large enough effect; inconclusive = small, poorly fitted or top-dose-only effect, or another doubt; inactive = no such curve, though single readings can be large or run the other way. Where a SMILES comes first, the peptide text is derived from it. [ ]: non-standard residue; d: D form. The star is where a group is joined. ξ: configuration not given here. Cbz = O=C(OCc1ccccc1)*; ξL = CC(C)CC(N)C(=O)O; ξP = O=C(O)C1CCCN1

Experiment: Primary qHTS for delayed death inhibitors of the malarial parasite plastid, 96 hour incubation
Conditions: P. falciparum luciferase reporter growth; series mostly up to 28.7 µM; activity change, negative = inhibition: at the top concentration
Summary of the method: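 Readout is luminescence from an integrated firefly luciferase in P. falciparum. Red cells, 2% hematocrit and 0.05% parasitemia final, were cultured with compound through two parasite generations (96 hours) at 37 C, 5% CO2.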
% is scaled to controls: 0 for no effect and ±100 for the full control effect; potency is read from the fitted curve at half-maximal effect.

Point of comparison: `CC(C)c1ccc(S(=O)(=O)NC2CCCC2)cc1`, “activity change, negative = inhibition” value 53.9%. Against it:
- CC(Sc1nnc(COc2ccccc2)n1-c1ccccc1)C(=O)O (stereo not given) — lower, -4.37%
- CCn1c(SCC(=O)NC2CC2)nnc1-c1ccccc1OC — lower, -14.8%
- CCOC(=O)N1CCN(C(=O)CSc2nnc(-c3c[nH]c4ccccc34)n2CCOC)CC1 — lower, 0.202%
- c1ccc(CCNC2CCCCCC2)cc1 — lower, 38.6%
- O=C(NNC(=O)C(O)c1ccccc1)NC1CCCCC1 (stereo not given) — higher, 56.9%
- Cc1cc(Cl)c2oc(C(=O)N(C)C(C)c3ccccn3)c(C)c2c1 (stereo not given) — lower, -22.1%
- CN(C)c1nc(Nc2ccc(Cl)c(Cl)c2)nc(N(C)C)n1 — lower, -16.4%
- COc1cc(C2C(C(=O)c3ccco3)=C(O)C(=O)N2c2cc(C)on2)ccc1OCc1ccccc1 (stereo not given) — lower, -4.61%
- Cc1ccc2nc(N3CCN(C(=O)c4ccco4)CC3)sc2c1 — lower, -9.37%
- COc1ccc(C(=O)NCc2nnc(SCC(=O)NC3=NCCS3)n2C)cc1 — lower, 16.2%
- CCOc1ccccc1NC(=O)Cc1cccs1 — higher, 341%
- COc1cc(C(=O)NCC2(c3ccccc3)CCCC2)ccc1OC(C)C — lower, 33%
- Cn1cnnc1Sc1ccc(CN2CCN(C3CCCC3)C(CCO)C2)o1 (stereo not given) — lower, 1.4%
- CC[C@H](C)C(=O)N[C@H]1CCCN1C(=O)/C=C/c1ccccc1 — lower, 41%
- Cc1ccc(C)c(OCCC(=O)OCC(=O)c2ccc3c(c2)NC(=O)CO3)c1 — lower, 21.2%
- Cc1cc(C)cc(NC(=O)COc2coc(CN3CCN(c4ccccc4)CC3)cc2=O)c1 — lower, -27.2%
- O=C(COc1coc(CN2CCN(c3ccccc3)CC2)cc1=O)Nc1ccccc1F — lower, 2.2%
- CC(=O)O[C@H]1CC[C@@]2(C)[C@@H](CC[C@@H]3[C@@H]2CC[C@]2(C)[C@@H](C(C)(C)O)C[C@@H]32)C1 — lower, -8.75%
- CC1CCC2CCCCC2N1C(=O)c1cc([N+](=O)[O-])cc([N+](=O)[O-])c1 (stereo not given) — lower, -2.82%
- O=C(NCc1ccco1)C(c1ccncc1)N(C(=O)Cn1nnc2ccccc21)c1ccccc1 (stereo not given) — lower, -0.183%
- Cc1cccc(N(C(=O)c2sc(C)nc2C)C(C(=O)NCC2CCCO2)c2ccccc2)c1 (stereo not given) — lower, -28.1%
- CC(C)(C)NC(=O)C(c1ccc(Cl)cc1)N(CCO)C(=O)c1snc(C(N)=O)c1N (stereo not given) — higher, 202%
- CCCCCNC(=O)C1c2ccccc2Oc2ccccc21 — lower, 0%
- CCOC(=O)c1ccc(N2C(=O)CC(N3CCN(C(=O)c4ccccc4)CC3)C2=O)cc1 (stereo not given) — lower, 25.2%
- CCOC(=O)c1ccc(N2C(=O)CC(N3CC(C)OC(C)C3)C2=O)cc1 (stereo not given) — lower, 7.59%
- CCN1CCN(C(=O)C2CCCN(S(=O)(=O)c3ccc(OC)c(OC)c3)C2)CC1 (stereo not given) — lower, -7.76%
- COc1cccc(NC(=O)CN(C)CC(=O)c2c(N)n(Cc3ccccc3)c(=O)n(C)c2=O)c1 — lower, -24.5%
- COc1ccc(OC)c(CCNC(=O)c2nn(C)c3c2CS(=O)(=O)c2ccccc2-3)c1 — lower, 32.5%
- CC(C)CC(NC(=O)C1CCCN1C(=O)[C@@H](C)NC(=O)OCc1ccccc1)C(=O)NCC(N)=O (stereo not given in full) (Cbz-[dA][ξP][ξL]G-NH2) — lower, 19.9%
- CN(CCOc1ccc(Br)cc1)CC(=O)Nc1cccc(S(=O)(=O)NC2=NCCC2)c1 — lower, -7.64%
- O=C(CSc1nc2ccccc2c(=O)n1-c1ccc(F)cc1)NC1CC1 — lower, -26.1%
- O=C(Nc1cccc(S(=O)(=O)NC2=NCCC2)c1)C1CCCCC1 — lower, -0.475%
- NS(=O)(=O)c1cccc(NC(=O)CSc2nc3ccccc3n2-c2ccccc2)c1 — lower, -21%
- COc1ccc(C(C)=O)cc1COc1ccc(Cl)c(C)c1 — lower, 22.6%
- COCCN(C(=O)CSCc1ccc(C)cc1)c1c(N)n(CC(C)C)c(=O)[nH]c1=O — lower, -15.3%
- CC(=O)Nc1ccc(C(=O)/C=C/c2ccc[nH]2)cc1 — higher, 80.9%
- Cc1ccccc1OCCC(=O)OCC(=O)NCCc1ccc(S(N)(=O)=O)cc1 — lower, -16.7%
- O=C(CS(=O)(=O)c1ccccc1)Nc1ccc(S(=O)(=O)Nc2ccccn2)cc1 — lower, 14.6%
- Cc1ccc(OCC(=O)Nc2ccc(S(=O)(=O)Nc3ccccn3)cc2)cc1 — lower, 42.9%

With `CCn1c(SCC(=O)Nc2ccc(OC)c(OC)c2)nnc1-c1c[nH]c2ccccc12` the Potency was 11.7 µM (active).
With `OC(CNC1CCCCC1)c1ccccc1` (stereo not given) the Potency was 9.28 µM (active).
In the case of `Cc1ccc2nc(N3C(=O)C(O)=C(C(=O)c4ccco4)C3c3cccc(O)c3)sc2c1` (stereo not given), the Potency is reported as 9.28 µM (active).
With `OCCC1CN(Cc2ccc3nsnc3c2)CCN1C1CCCCC1` (stereo not given) the Potency was 10.4 µM (active).
In the case of `C=CCNC(=O)COc1coc(CN2CCN(Cc3ccccc3)CC2)cc1=O`, the Potency is reported as 13.1 µM (active).
For `Cc1nc(C)c(C(=O)N(c2ccc(C)c(C)c2)C(C(=O)NCc2ccco2)c2ccccc2)s1` (stereo not given), the Potency was 10.4 µM (active).
For `CCOC(=O)c1ccc(N2C(=O)CC(N(C)Cc3ccccc3)C2=O)cc1` (stereo not given), the Potency was 1.47 µM (active).
In the case of `CCc1ccc(C(=O)OCC(=O)Nc2cccc(S(=O)(=O)NC3=NCCCCC3)c2)cc1`, the Potency is reported as 10.4 µM (active).
For `Cc1cccc(-n2c(SCC(=O)Nc3cccc(S(=O)(=O)NC4=NCCCCC4)c3)nc3ccccc3c2=O)c1C`, the Potency was 5.22 µM (active).
With `Cc1cc(C)cc(OCC(=O)Nc2ccc(S(=O)(=O)Nc3ccccn3)cc2)c1` the Potency was 1.65 µM (active).
